pAkt inh – Akt phosphorylation inhibition; activity change, % for hits at 50 µM; Neuro2A IGF-stimulated pAkt S473 HTRF, 20 min; stronger effect = lower value; actives 0.32% (n = 360,000); in the data active = activity change below about -80%; inconclusive = mostly about -51% to -80%
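Single-point screen (50 µM final compound) in Neuro2A cells stimulated 20 min with 6 nM IGF at 37 deg C. After lysis, Ser473-phosphorylated Akt read by HTRF (ex 330 nm, em 615/665 nm) as the 665/615 ratio.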
CtBP-E1A blk – inhibitors of CtBP/E1A interaction | actives 0.49% (n = 340,000) | AID 651724 | activity change, % (test concentration not listed) | AlphaScreen GST-E1A/His-CtBP binding, 1536-well; stronger effect = lower value
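Steps: dispense buffer (Tris pH 8.0, NaCl 300 mM, TCEP 1 mM, BSA, Tween 20); add 5X protein mix (GST-E1A, His-CtBP, 125 nM each); pin 23 nL compound; 2 h at 37 °C, dark; add 5X beads (50 ug/mL); 1 h; read.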
PI5P4Ka inh – blocks human PI5P4K alpha kinase activity; P48426; PI5P4Kalpha enzyme, ADP-Glo luminescence, 60 min; stronger effect = lower value; max response, %; actives 1.2% (n = 330,000); AID 652105; active = max response of -50% or lower; inconclusive = between -30% and -50%; inactive = -30% or higher; note: value at the top dose of about 77 µM
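ADP-Glo luminescence end-point after a 60 min room-temperature kinase reaction. PI5P4Kalpha and substrate in HEPES pH 7.4 buffer with EGTA, 0.1% CHAPS and 5% DMSO; ATP at 5 microM final.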
Six1-Eya2 inh – inhibitors of human Six1/Eya2 interaction. Q15475+O00167. AlphaScreen GST-Six1/His-Eya2 binding, biochemical; stronger effect = lower value. activity change, % (concentration not given with the values). actives 0.56% (n = 360,000)
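Compounds are tested against tagged Six1 and Eya2 proteins bridged by glutathione donor and nickel acceptor beads; after a one-hour incubation at 37 °C without light, AlphaScreen emission is recorded.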
PI4K2A inh – inhibitors of human PI4K2A. purified PI4K2A, ADP-Glo luminescence, 1 h; stronger effect = lower value. activity change, negative = inhibition, % at 76.9 µM. actives 0.13% (n = 420,000). AID 1346378; in the data active = activity change below about -50%; inconclusive = mostly about -30% to -49%
Target sequence (Q9BTU6 whole entry, looked up): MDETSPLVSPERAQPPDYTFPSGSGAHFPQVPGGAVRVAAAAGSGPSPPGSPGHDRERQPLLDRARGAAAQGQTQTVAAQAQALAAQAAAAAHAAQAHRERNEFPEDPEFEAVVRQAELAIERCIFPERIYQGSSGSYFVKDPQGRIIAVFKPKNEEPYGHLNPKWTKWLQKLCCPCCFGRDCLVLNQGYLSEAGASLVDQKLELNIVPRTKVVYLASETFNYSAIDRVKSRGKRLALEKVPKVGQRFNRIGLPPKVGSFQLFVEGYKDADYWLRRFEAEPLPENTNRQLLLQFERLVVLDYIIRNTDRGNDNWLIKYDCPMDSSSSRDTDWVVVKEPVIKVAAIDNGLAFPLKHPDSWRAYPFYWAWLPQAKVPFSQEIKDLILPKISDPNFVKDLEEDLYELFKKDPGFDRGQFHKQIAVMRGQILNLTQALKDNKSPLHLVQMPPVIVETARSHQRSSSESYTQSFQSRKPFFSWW
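ADP-Glo luminescence measured ADP generated by PI4K2A enzyme (4 ug/mL before mixing) with 1.2 mM PI substrate (pre-mix) and 300 microM ATP (pre-mix). Tris pH7.5 buffer with MgCl2, Triton X-100; 1 h reaction at ambient temperature.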
Numbers stand for hits; i = inactive; ? = inconclusive; nt = not tested or not shown. Compounds with a hit are over-represented: about 1.8% of the library has one in this group of screens. Cut-off read from the data, not from the text of the source, unless noted: active = activity change below about -65%; inconclusive = mostly about -30% to -63%; inactive = weaker than that.

SMILES | pAkt inh | CtBP-E1A blk | PI5P4Ka inh | Six1-Eya2 inh | PI4K2A inh
Cc1ccc(C(NC(=O)C(C)C)c2cc([N+](=O)[O-])c3cccnc3c2O)cc1 (stereo unspecified) | i | -96.3 | ? | -88.4 | i
O=C(CSc1nc2ccccc2c(=O)[nH]1)c1ccc(O)c(O)c1 | i | i | -56.0 | i | i
CC1=CC(=O)C(Sc2ccc(C)cc2)=CC1=O | i | i | -71 | i | i
C=CCn1c(CNc2ccccc2)nnc1SCC(=O)N/N=C/c1ccccc1O | i | ? | i | -72 | i
S=C1NC2(CCCCC2)NN1c1ccccc1 | i | i | i | i | i
CN(Cc1ccccc1)C(=O)C1CCN(S(=O)(=O)c2cc([N+](=O)[O-])ccc2Cl)CC1 | i | i | i | i | i
COc1ccc(CC(N)c2csc(Nc3ncccn3)n2)cc1 (stereo unspecified) | i | -80 | i | -71 | i
CCSc1nc(O)cc(=O)[nH]1 | i | nt | i | i | i
COc1ccccc1NC(=O)CSc1ccc(-c2ccccn2)nn1 | i | -89.7 | i | -88.9 | i
CCn1c(Cc2ccccc2)nnc1SCC(=O)N1CCCC1=O | i | i | i | i | i
CC(C)OCCCN1CC(=O)N2C(c3ccccc3)c3[nH]c4ccccc4c3C[C@H]2C1=O (stereo partly specified) | i | i | i | i | i
O=C(CNS(=O)(=O)c1ccc([N+](=O)[O-])cc1)N/N=C/c1ccc(O)cc1O | i | ? | i | -73 | i
O=C(O)c1ccc(COc2ccccc2/C=C2/NC(=O)N(c3cccc(Cl)c3)C2=O)cc1 | i | i | -50.4 | ? | i
NC(=O)c1ncn([C@@H]2O[C@H](CNC(=O)[C@H](N)CSCc3ccccc3)[C@@H](O)[C@H]2O)n1 | i | i | i | i | i
CCOc1ccccc1C(=O)N/N=C/c1cccc2cccnc12 | i | ? | i | ? | i
Cc1cccc(N2CCN(CC(=O)NCc3ccccc3)CC2)c1C | i | nt | i | i | i
Cc1ccc(OCC(=O)Nc2ccc(C(=O)Nc3ccccc3C(=O)O)cc2)cc1C | i | i | i | i | i
CCCCNC(=O)/C=C/c1cccs1 | i | i | i | i | i
O=C(Cc1c(F)cccc1Cl)NCCc1c[nH]c2ccccc12 | i | i | i | i | i
Cc1ccc(Cn2c(SCC(=O)C(C)(C)C)nc3ccsc3c2=O)cc1 | nt | nt | nt | nt | i
COc1cc(OC)nc(Nc2nc(C(N)c3ccccc3Cl)cs2)n1 (stereo unspecified) | i | i | i | i | i
O=C(N/N=C/c1c(O)ccc2ccccc12)c1ccc(CO)nc1 | i | -92 | i | -87 | i
O=C(CN1C(=O)NC2NC(=O)NC21)N/N=C/c1ccccc1O (stereo unspecified) | i | -90 | i | -91 | i
COc1ccc(/C=C(\C#N)C(=O)Nc2cccc3ncccc23)cc1OC | i | nt | i | i | i
O=C1NC(=O)/C(=C\c2ccc(Cl)cc2Cl)N1 | i | i | i | i | i
SMILES | pAkt inh | CtBP-E1A blk | PI5P4Ka inh | Six1-Eya2 inh | PI4K2A inh
O=C(O)CNC(=O)CC1S/C(=N/N=C2\CSC(=O)N2)NC1=O (stereo unspecified) | i | nt | i | -92.5 | i
O=C1S/C(=C\C=C\c2ccco2)C(=O)N1c1ccc(O)cc1 | i | i | -87 | i | i
O=c1[nH]c2ccccc2c(O)c1O | i | i | -96 | i | i
Cc1ccc(C(=O)NC(=S)/C=C2\N(C)c3ccccc3C2(C)C)cc1 | i | -81.1 | i | -75.4 | i
COc1cccc(/C=N/Nc2nccnc2Cl)c1O | i | -93 | i | -79 | -60
COc1ccccc1/C=N/Nc1nncc2ccccc12 | i | i | i | i | i
NC(c1csc(Nc2ncccn2)n1)c1ccccc1Cl (stereo unspecified) | i | -66 | i | -68 | i
Cc1cccc2c(N=Nc3ccc(S(=O)(=O)Nc4ccc(Cl)cc4)cc3[N+](=O)[O-])c(O)[nH]c12 | i | i | -74 | i | i
CNc1cc(C(F)(F)F)nc(-c2ccccn2)n1 | i | i | i | i | i
Cc1ccc(/C=C2\NC(=S)NC2=O)cc1[N+](=O)[O-] | i | i | i | i | i
Cc1cc(Nc2cc(C(=O)O)ccc2C)n2ncnc2n1 | i | i | i | i | i
